Screening data as filed in PubChem BioAssay.
AF4-AF9 inh = blocks AF4 peptide binding to human AF9. AlphaScreen, biotin-AF4 peptide binding to FLAG-AF9. inhibition, % at 10 µM. P42568. hit rate 0.47% among 350,000;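 active = every replicate reaching a set inhibition limit, whatever the replicate mean, cut at about 25% in these data; inconclusive = mean inhibition reaches that limit but some replicates miss it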
RAD52 anneal inh = inhibitors of human RAD52 DNA annealing. P43351. recombinant RAD52 DNA annealing, FRET fluorescence. inhibition, % at 18.7 µM. hit rate 0.46% among 360,000;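 active = every replicate showing at least 50% inhibition; inconclusive = mean inhibition at least 50% but not in every replicate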
Target sequence (P43351 whole entry, looked up): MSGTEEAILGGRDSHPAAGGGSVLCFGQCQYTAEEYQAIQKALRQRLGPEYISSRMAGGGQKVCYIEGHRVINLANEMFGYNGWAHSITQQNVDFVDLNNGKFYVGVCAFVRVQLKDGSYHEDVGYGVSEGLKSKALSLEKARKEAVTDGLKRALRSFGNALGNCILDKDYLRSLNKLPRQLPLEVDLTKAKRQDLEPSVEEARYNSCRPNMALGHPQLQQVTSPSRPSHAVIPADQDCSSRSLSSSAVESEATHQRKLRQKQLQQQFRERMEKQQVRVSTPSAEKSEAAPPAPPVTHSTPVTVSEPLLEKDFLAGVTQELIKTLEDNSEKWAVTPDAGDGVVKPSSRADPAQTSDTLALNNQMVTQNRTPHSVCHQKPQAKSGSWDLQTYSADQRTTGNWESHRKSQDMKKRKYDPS
FGF22 binding = binders of recombinant human FGF22 by thermal shift. Q9HCT0. SYPRO orange fluorescence; percent of sucrose octasulfate shift, DMSO zero. activity (Tm shift, normalised), % at 9.99 µM. hit rate 1.5% among 340,000. AID 651658;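 active = mean Tm shift, scaled 0 neutral to 100 positive control, at about 1.3% or above, every replicate too, limit read from the data; inconclusive = no clear call, values can overlap the other calls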
Target sequence (Q9HCT0 whole entry, looked up): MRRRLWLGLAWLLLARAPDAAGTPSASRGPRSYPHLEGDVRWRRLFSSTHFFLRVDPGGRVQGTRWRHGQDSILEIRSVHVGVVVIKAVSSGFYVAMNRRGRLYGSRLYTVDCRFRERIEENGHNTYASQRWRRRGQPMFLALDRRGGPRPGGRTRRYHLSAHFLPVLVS
DENV2 CPE rescue = DENV2-induced cell death inhibition; DENV2-infected cells, cytopathic effect rescue, plate reader; CPE inhibition, % at 9.99 µM; hit rate 1.7% among 350,000; AID 651640; in the data active = CPE inhibition above about 20%, passing the limit was not always enough; inconclusive = no clear call, values can overlap the other calls; tested in BHK-21 cells
ERAP1 HTS inh = inhibitors of human ERAP1 aminopeptidase. Q9NZ08. recombinant ERAP1, Leu-AMC fluorescence, 60 min. inhibition, % at 10.7 µM. hit rate 0.15% among 340,000. AID 652197;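 active = mean replicate inhibition of at least 30%, or all replicates individually reaching that 30% level; inactive = mean below 30% and not every replicate reaching it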
A number is an active result; ! = not confirmed by another sample. Shown are actives, neighbours in structure and some others; about 4% of the full set was active somewhere.

Screening CCOc1cccc(-c2c(C(=O)N/N=C/c3cccnc3)nnn2-c2nonc2N)c1 returned AF4-AF9 inh inactive, RAD52 anneal inh inactive, FGF22 binding inactive, DENV2 CPE rescue inactive and ERAP1 HTS inh inactive.
Cc1cc(OC(=O)c2c(C)cc(OC(=O)c3c(C)cc(O)cc3O)cc2O)cc(O)c1C(=O)O was read as AF4-AF9 inh inactive, RAD52 anneal inh inactive, FGF22 binding 1.9, DENV2 CPE rescue inactive and ERAP1 HTS inh inactive.
For O=C1CS(=O)(=O)C(c2ccccc2)N1c1cccc(Cl)c1 (centres undefined) the results were AF4-AF9 inh inactive, RAD52 anneal inh inactive, FGF22 binding inactive, DENV2 CPE rescue inactive and ERAP1 HTS inh inactive.
`CO[C@H]1CN(C)C(=O)c2ccc(NC(=O)Nc3ccc(Cl)cc3)cc2OC[C@H](C)N(C)C[C@H]1C` gave AF4-AF9 inh inactive, RAD52 anneal inh inactive, FGF22 binding inactive, DENV2 CPE rescue 27.5 and ERAP1 HTS inh inactive.
Screening Cc1[nH]c2ccccc2c1/C=N/NC(=O)c1cc(C(C)(C)C)[nH]n1 returned AF4-AF9 inh inactive, RAD52 anneal inh inactive, FGF22 binding inactive, DENV2 CPE rescue 57 and ERAP1 HTS inh inactive.
`CN(C)c1ccc2c(c1)[C@@H]1C[C@H](CC(=O)NCCN3CCCCC3)O[C@@H](CO)[C@@H]1O2` gave AF4-AF9 inh inactive, RAD52 anneal inh inactive, FGF22 binding inactive, DENV2 CPE rescue inactive and ERAP1 HTS inh inactive.
`O=C(C[C@@H]1CC[C@H]2[C@@H](COC[C@@H](O)CN2C(=O)c2ccccc2F)O1)NCc1ccc(Cl)cc1` gave AF4-AF9 inh inactive, RAD52 anneal inh inactive, FGF22 binding inactive, DENV2 CPE rescue inactive and ERAP1 HTS inh inactive.
For COc1ccc(S(=O)(=O)N(C)C[C@@H]2Oc3ccc(NC(=O)C4CCCCC4)cc3CC(=O)N([C@@H](C)CO)C[C@@H]2C)cc1 the results were AF4-AF9 inh inactive, RAD52 anneal inh inactive, FGF22 binding inactive, DENV2 CPE rescue 28.0 and ERAP1 HTS inh inactive.
`COCCNC(=O)C1CC(c2cccc(OC)c2)=NO1` (centres undefined) gave AF4-AF9 inh inactive, RAD52 anneal inh inactive, FGF22 binding inactive, DENV2 CPE rescue inactive and ERAP1 HTS inh inactive.
For CN(C)/C=C1\C(=O)N(c2ccc(Cl)c(Cl)c2)CS1(=O)=O the results were AF4-AF9 inh inactive, RAD52 anneal inh inactive, FGF22 binding 43.1 and ERAP1 HTS inh inactive.
CO[C@@H]1CN(C)C(=O)c2ccc(NC(=O)C3CCC3)cc2OC[C@@H](C)N(C(=O)CN(C)C)C[C@H]1C was read as AF4-AF9 inh inactive, RAD52 anneal inh inactive, FGF22 binding inactive, DENV2 CPE rescue inactive and ERAP1 HTS inh inactive.
For CC1CC(=O)C(C2c3ccccc3CCN2C(=O)CCl)C(=O)C1 (centres undefined) the results were AF4-AF9 inh inactive, RAD52 anneal inh inactive, FGF22 binding 44.1, DENV2 CPE rescue inactive and ERAP1 HTS inh inactive.
For CC(C)Cc1nnc(NS(=O)(=O)c2ccc([N+](=O)[O-])cc2)s1 the results were AF4-AF9 inh inactive, RAD52 anneal inh inactive, FGF22 binding inactive, DENV2 CPE rescue inactive and ERAP1 HTS inh inactive.
`Cc1cc(C(=O)CN2CCCC2)c(C)n1-c1ccc(Cl)cc1` gave AF4-AF9 inh inactive, RAD52 anneal inh inactive, FGF22 binding inactive, DENV2 CPE rescue inactive and ERAP1 HTS inh inactive.
COc1cc(/C=C(/C(=O)O)c2ccc(-c3ccccc3)cc2)cc(OC)c1OC was read as AF4-AF9 inh inactive, RAD52 anneal inh inactive, FGF22 binding inactive, DENV2 CPE rescue inactive and ERAP1 HTS inh inactive.
Screening COC(=O)c1cc(NC(=O)c2cccs2)ccc1N1CCOCC1 returned AF4-AF9 inh inactive, RAD52 anneal inh inactive, FGF22 binding 43, DENV2 CPE rescue inconclusive and ERAP1 HTS inh inactive.
For C[C@@H]1CN([C@@H](C)CO)C(=O)c2cc(Br)cnc2O[C@@H]1CN(C)S(C)(=O)=O the results were AF4-AF9 inh inactive, RAD52 anneal inh inactive, FGF22 binding inactive, DENV2 CPE rescue 32! and ERAP1 HTS inh inactive.
Screening COc1ccc2c3c([nH]c2c1)[C@H](CO)N(C(=O)c1cnccn1)CC31CN(S(C)(=O)=O)C1 returned AF4-AF9 inh inactive, RAD52 anneal inh inactive, FGF22 binding inactive, DENV2 CPE rescue inactive and ERAP1 HTS inh inactive.
`CC=Cc1ccc2n(c1=O)C[C@@H]1[C@@H](CO)[C@H](C(=O)NCc3ccccc3)[C@H]2N1C` (mixture of isomers) gave AF4-AF9 inh inactive, FGF22 binding inactive and DENV2 CPE rescue inactive.
CC(=O)NC1=NC(=O)/C(=C/c2cn(C(C)=O)nc2-c2ccccc2)S1 was read as AF4-AF9 inh inactive, RAD52 anneal inh inactive, FGF22 binding 43.7 and ERAP1 HTS inh inactive.
`N#C[C@H]1[C@@H](c2ccccc2-c2cccc(F)c2)[C@@H](CO)N1C(=O)C1CCCC1` gave AF4-AF9 inh inactive, RAD52 anneal inh inactive, DENV2 CPE rescue inactive and ERAP1 HTS inh inactive.
For C[C@H](CO)N1C[C@H](C)[C@@H](CN(C)S(=O)(=O)c2cccs2)Oc2c(NC(=O)c3ccncc3)cccc2C1=O the results were AF4-AF9 inh inactive, RAD52 anneal inh inactive, FGF22 binding inactive, DENV2 CPE rescue inactive and ERAP1 HTS inh inactive.
For Cc1nn(Cc2ccccc2)c(C)c1/C=N/NC(=O)c1cccnc1 the results were AF4-AF9 inh inactive, RAD52 anneal inh inactive, FGF22 binding inactive, DENV2 CPE rescue inactive and ERAP1 HTS inh inactive.
`CCN(CC)S(=O)(=O)c1ccc(/C=C/C(=O)OCC(=O)Nc2ccc(C(N)=O)cc2)cc1` gave AF4-AF9 inh inactive, RAD52 anneal inh inactive, FGF22 binding 43, DENV2 CPE rescue inactive and ERAP1 HTS inh inactive.
`Cc1cc(C(=O)N/N=C2\CC(=O)CC(C)(C)C2)c2ccccc2n1` gave AF4-AF9 inh inactive, RAD52 anneal inh inactive, FGF22 binding 43, DENV2 CPE rescue inactive and ERAP1 HTS inh inactive.
Screening CCCN1C[C@H](C)[C@H](OC)CN(C)C(=O)c2ccc(NC(=O)c3cnccn3)cc2OC[C@@H]1C returned AF4-AF9 inh inactive, RAD52 anneal inh inactive, FGF22 binding inactive, DENV2 CPE rescue inactive and ERAP1 HTS inh inactive.
`CC(c1ccon1)N(C)Cc1cn[nH]c1-c1ccc(-c2ccccc2)cc1` (centres undefined) gave AF4-AF9 inh inactive, RAD52 anneal inh inactive, FGF22 binding inactive, DENV2 CPE rescue inactive and ERAP1 HTS inh inactive.
For O=C(CC1CC1)Nc1ccc2c(c1)[C@@H]1C[C@@H](CC(=O)NC3CCCC3)O[C@@H](CO)[C@@H]1O2 the results were AF4-AF9 inh inactive, RAD52 anneal inh inactive, FGF22 binding inactive, DENV2 CPE rescue inactive and ERAP1 HTS inh inactive.
O=C(C1CCC1)N1CC2(C1)[C@H](c1ccccc1)[C@@H](CO)N2CCC(F)(F)F was read as AF4-AF9 inh inactive, RAD52 anneal inh inactive, DENV2 CPE rescue inactive and ERAP1 HTS inh inactive.
Cc1cc(C)n2nc(SCc3nnc(SCCCCl)o3)nc2n1 was read as AF4-AF9 inh inactive, RAD52 anneal inh inactive, FGF22 binding inactive, DENV2 CPE rescue inactive and ERAP1 HTS inh inactive.
`COc1ccc(S(=O)(=O)Nc2cc3c4c(c2)CC(=O)N4CCC3)cc1OC` gave AF4-AF9 inh inactive, RAD52 anneal inh inactive, FGF22 binding inactive, DENV2 CPE rescue inactive and ERAP1 HTS inh inactive.
